CYP2C9 inhib – blocks human cytochrome P450 2C9 | CYP2C9 Supersomes, luciferin-H conversion, luminescence | P11712 | inhibition, % at 5 µM | 96,000 tested, 20% active | AID 777;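 active = blocking of liver enzyme CYP2C9 beyond about 50% at 5 µM, limit read from the data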
CYP2C19 activ – increases human CYP2C19 enzyme activity | P33261 | recombinant CYP2C19, luciferin-H EGE luminescence; hits give high values; 0 = fully inhibited enzyme, 1 = untreated enzyme | activation factor at 5 µM | 96,000 tested, under 10 active | AID 1025;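 active = activation factor of at least 2 at 5 µM in the primary screen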;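 also: 0 = wells with 2.5 mM tranylcypromine and 1 = vehicle-only wells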
Target sequence (P33261 whole entry, looked up): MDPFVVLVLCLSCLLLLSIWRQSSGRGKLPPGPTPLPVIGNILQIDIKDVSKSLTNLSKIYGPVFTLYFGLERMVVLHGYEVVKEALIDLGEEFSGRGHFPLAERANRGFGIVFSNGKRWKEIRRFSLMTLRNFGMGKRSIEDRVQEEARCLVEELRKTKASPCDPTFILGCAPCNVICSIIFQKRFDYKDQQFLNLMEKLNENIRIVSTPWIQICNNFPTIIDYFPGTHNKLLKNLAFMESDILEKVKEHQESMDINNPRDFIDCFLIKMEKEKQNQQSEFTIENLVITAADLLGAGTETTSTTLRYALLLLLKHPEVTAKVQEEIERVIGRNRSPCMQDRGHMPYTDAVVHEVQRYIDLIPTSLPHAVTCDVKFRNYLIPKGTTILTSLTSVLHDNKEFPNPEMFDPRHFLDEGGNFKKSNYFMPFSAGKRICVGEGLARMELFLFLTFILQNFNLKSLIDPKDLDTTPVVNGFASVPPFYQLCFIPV
MRP resist rev – MRP-mediated drug resistance reversal; H69AR cells + 2 uM doxorubicin, CellTiter-Glo, 72 h; differential viability (reversal), % at 10 µM; 85,000 tested, 0.04% active;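 active = viability drop by adding the cancer drug above about 55%, with treated viability meeting a 40% cutoff, limit read from the data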;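 also: viability without doxorubicin minus viability with 2 µM doxorubicin for each compound; larger differential means the compound sensitizes cells more to doxorubicin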
CYP2C9 act – activators of human CYP2C9; recombinant CYP2C9, luciferin-H conversion, luminescence; hits give high values; factor 1 = untreated enzyme, 0 = blocked; activation factor at 5 µM; 96,000 tested, 1.4% active;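 active = activation factor of 2 or more for CYP2C9 at a 5 µM dose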;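 also: 0 = sulfaphenazole-blocked wells and 1 = vehicle-only wells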
CYP2C19 inh – inhibitors of human CYP2C19. P33261. CYP2C19 Supersomes, luciferin-H EGE luminescence, 30 min. inhibition, % at 5 µM. 96,000 tested, 21% active;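 active = CYP2C19 inhibition above a set limit at 5 µM in the primary screen, cut at about 50% in these data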;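 also: plate controls were negative control wells for no effect and 2.5 mM tranylcypromine positive control for full effect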
MRP-1 activ – activates MRP-1; 140,000 tested, 0.61% active; viability increase, % at 10 µM; H69AR cells + doxorubicin, viability rescue, CellTiter-Glo;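 active = viability gain under doxorubicin at or above a set limit, the compound median plus 3 SD, cut at about 4.7% in these data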;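 also: MRP-1 overexpressing cells given doxorubicin 25 µM after compound pretreatment; 18-22 h compound pretreatment then 72 h with doxorubicin before readout; 0% = doxorubicin-only wells and 100% = vehicle-treated cells without doxorubicin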
Active calls of the source: *; nt = no result shown. The list is not random: actives were taken first. Their share in the collection is about 21%.

SMILES | CYP2C9 inhib | CYP2C19 activ | MRP resist rev | CYP2C9 act | CYP2C19 inh | MRP-1 activ
O=c1[nH]c(=O)n(Cc2ccccc2)c(O)c1C=NCCN1CCNCC1 | 23 | 0.8 | 34 | 0.8 | 17 | -1
N#Cc1ccccc1Cn1cc(C(=O)C2CC2)c2ccccc21 | 17 | 0.7 | -35 | 0.8 | 31 | -1
C(CCc1nn[nH]n1)CCc1nn[nH]n1 | nt | nt | nt | nt | nt | 1
O=C(O)Cn1cc(C(=O)c2ccccc2)c2ccccc21 | -2 | 1.1 | 3 | 1 | -8 | -3
Cc1cc2c(C(C)C)c(O)c(O)c(C=O)c2c(O)c1-c1c(C)cc2c(C(C)C)c(O)c(O)c(C=O)c2c1O | nt | nt | -1 | nt | nt | -3
O=C(C(Cc1ccccc1)NS(=O)(=O)c1ccc(F)cc1)N1CCC2(CC1)OCCO2 (configuration not stated) | 37 | 0.2 | 7 | 0.6 | 80* | -2
N#CSCC(=O)N1c2ccccc2CCc2ccccc21 | nt | nt | nt | nt | nt | -5
CC12CN3CC(C)(CN(C1)C3c1ccco1)C2=O (configuration not stated) | 6 | 0.9 | 7 | 0.9 | 5 | -2
Cc1ccc(-n2c(O)c(C=Nc3ccc(S(=O)(=O)N(C)C)cc3)c(=O)[nH]c2=O)cc1 | -2 | 1.1 | nt | 1 | -9 | 0
CC1=NN(c2ccccc2)C(=O)C1/C=C1\C(=O)NC(=O)N(c2ccc(C)c(C)c2)C1=O (configuration not stated) | 68* | 1.1 | -15 | 0.3 | -15 | 0
C=CCn1c(O)c(C(CC)=Nc2cc(OC)ccc2OC)c(=O)[nH]c1=O | 90* | 0.2 | -2 | 0.1 | 79* | -5
CC(=O)c1c(C)n(CCCOC(C)C)c2ccc(O)cc12 | 55* | 0.4 | -1 | 0.4 | 62* | -3
CCn1cc(C(=O)c2cccs2)c2ccccc21 | -209 | 0.9 | -2 | 3.1* | 11 | 0
CCC(=O)c1cn(Cc2ccccc2C#N)c2ccccc12 | 52* | 0.2 | -5 | 0.5 | 76* | -1
COc1ccccc1-n1c(O)c(C=NCCCn2ccnc2)c(=O)[nH]c1=O | 16 | 0.9 | -6 | 0.8 | 8 | -1
CC(=O)OC1(c2ccccc2)CC(C(C)(C)C)CN(C(C)(C)C)C1 (configuration not stated) | nt | nt | nt | nt | nt | 0
N#Cc1ccccc1Cn1cc(C(=O)c2ccco2)c2ccccc21 | 56* | 0.3 | -3 | 0.4 | 66* | -2
Cn1cc(C(=O)c2ccccc2)c2ccccc21 | -192 | 0.8 | -20 | 2.9* | 23 | -2
CCC(=NCCO)c1c(O)n(C2CCCCC2)c(=O)[nH]c1=O | 37 | 0.4 | nt | 0.6 | 61* | -1
CCC(=NCc1ccc2c(c1)OCO2)c1c(O)n(C2CCCCC2)c(=O)[nH]c1=O | 100* | 0 | -19 | 0 | 99* | -1
COc1ccccc1-n1c(O)c(C=NCCN2CCNCC2)c(=O)[nH]c1=O | 58* | 0.7 | 17 | 0.4 | 35 | -1
O=C(COc1ccccc1)c1cn(Cc2ccccc2)c2ccccc12 | nt | nt | nt | nt | nt | -2
O=P(C(c1ccc2c(c1)OCO2)N1CCOCC1)(N1CCOCC1)N1CCOCC1 (configuration not stated) | nt | nt | 30 | nt | nt | -2
COc1cccc(NP(=O)(Oc2ccccc2)Oc2ccccc2)c1 | nt | nt | nt | nt | nt | -2
O=c1[nH]c(=O)n(Cc2ccc(F)cc2)c(O)c1C=NCCCn1ccnc1 | 86* | 0.7 | 3 | 0.1 | 33 | -1
SMILES | CYP2C9 inhib | CYP2C19 activ | MRP resist rev | CYP2C9 act | CYP2C19 inh | MRP-1 activ
C=CCn1c(O)c(C(C)=NCc2cc(OC)cc(OC)c2)c(=O)[nH]c1=O | 85* | 0.2 | -40 | 0.2 | 83* | -1
COc1ccc2[nH]cc(CCN(C)C)c2c1 | nt | nt | -7 | nt | nt | nt
Fc1ccccc1N1CCN(Cc2c(F)cccc2F)CC1 | 63* | 0 | -3 | 0.4 | 100* | 0
O=C(COc1ccc(S(=O)(=O)N2CCCCC2)cc1)N1CCN(Cc2ccccc2)CC1 | 11 | 1 | -1 | 0.9 | 2 | -2
Cn1ncnc2c(=O)n(C)c(=O)nc1-2 | 80* | 0.1 | nt | 0.2 | 95* | nt
COc1ccc(OP(=O)(Nc2ccccc2)Nc2ccccc2)cc1 | 69* | 0.2 | nt | 0.3 | 83* | -1
O=C(c1ccco1)c1cn(Cc2ccccc2Cl)c2ccccc12 | 89* | 1.3 | 4 | 0.1 | -27 | 2
CC(C)(C)N(NC(=O)c1ccccc1)C(=O)c1ccccc1 | 25 | 0.9 | nt | 0.7 | 13 | 1
C[n+]1ccc(-c2ccncc2)cc1 | -12 | 1.1 | -8 | 1.1 | -12 | 0
Cn1nc(-c2ccc(OCC(=O)N3CCN(Cc4ccccc4)CC3)cc2)c2ccccc2c1=O | 79* | 0.2 | 9 | 0.2 | 80* | -2
CC(C)NS(=O)(=O)c1ccc(OCC(=O)N2CCN(Cc3ccccc3)CC2)c(Cl)c1 | 71* | 0.5 | -2 | 0.3 | 54* | 0
C=CCn1c(O)c(C(C)=NCc2cccnc2)c(=O)[nH]c1=O | 8 | 0.3 | 13 | 0.9 | 68* | -1
COc1ccc(CN2CCN(c3ccccc3F)CC2)cc1O | 8 | 0.3 | 9 | 0.9 | 74* | -2
COc1cccc(/C=C2\N=C(c3cncc(Br)c3)OC2=O)c1 | nt | nt | nt | nt | nt | -3
COc1ccccc1N1CCN(Cc2ccc(Cl)cc2Cl)CC1 | 23 | 0.4 | 15 | 0.8 | 56* | -1
COc1ccc2[nH]c(C)c(CCN3CCC(=O)C(C)C3C)c2c1 (configuration not stated) | 51* | 0.1 | 9 | 0.5 | 89* | -3
C=CCn1c(O)c(C(C)=NCCc2ccccc2)c(=O)[nH]c1=O | 25 | 0.9 | -3 | 0.7 | 6 | 1
CCOC(=O)c1c(C)n(COCCO)c2ccc(O)cc12 | 9 | 0.8 | -2 | 0.9 | 16 | -1
O=C(c1ccco1)c1cn(Cc2ccccc2)c2ccccc12 | 93* | 0.1 | -29 | 0.1 | 93* | -1
Fc1ccccc1N1CCN(Cc2ccc3c(c2)OCO3)CC1 | 4 | 0.7 | -8 | 1 | 27 | 0
C/C(=N/OC(=O)N(C)C)c1ncc(C(F)(F)F)cc1N1CCOCC1 | 14 | 0.9 | -2 | 0.9 | 14 | -2
OC1(c2cccnc2)CC2CCC(C1)N2Cc1nnnn1Cc1ccccc1 (configuration not stated) | 14 | 0.7 | -3 | 0.9 | 29 | 0
CCCNS(=O)(=O)c1ccc(OCC(=O)N2CCN(Cc3ccccc3)CC2)cc1 | 52* | 0.8 | 17 | 0.5 | 22 | -2
CC(C)NS(=O)(=O)c1ccc(OCC(=O)N2CCN(C)CC2)cc1 | -2 | 1.1 | -7 | 1 | -8 | 1
C(=NC12CN3CN(CN(C3)C1)C2)c1cccs1 | -9 | 1.2 | nt | 1.1 | -19 | -2
O=c1[nH]c(=O)n(CCc2ccccc2)c(O)c1C=NCCCn1ccnc1 | 73* | 0.5 | 12 | 0.3 | 50* | 0
O=C(C1CC(c2ccccc2O)=NO1)N1CCC2(CC1)OCCO2 (configuration not stated) | 3 | 0 | -13 | 1 | 100* | 0
